Source: PubChem (National Center for Advancing Translational Sciences (NCATS))
PGK inhibitor: blocks T. brucei phosphoglycerate kinase; P07378; Potency, µM (highest dose often 57.5 µM), without a hit: at the top dose activity change, negative = inhibition, hits mostly inhibitors; PGK/GAPDH coupled, Kinase-Glo luminescence, 60 min; 380,000 compounds, 0.043% hits; note: potency is the fitted concentration of half-maximal effect; % is set by controls: 0 for no effect and ±100 for the full control effect; nearly all actives have a fitted effect of over 60% in size
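Luminescent ATP detection (Kinase-Glo Plus) follows a 60-minute room-temperature incubation, with wells lacking PGK as controls. Buffer: 100 mM TEA (pH 7.6), 5 mM MgCl2, 0.01% Tween-20. Coupling enzyme GAPDH (100 nM final) supplies unstable 1,3-BPG in-well.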
PI5P4Ka inh: inhibitors of human PI5P4K alpha; P48426; PI5P4Kalpha enzyme, ADP-Glo luminescence, 60 min; hits give low values; max response, %; 330,000 compounds, 1.2% hits; AID 652105; active = max response of -50% or lower; inconclusive = between -30% and -50%; inactive = -30% or higher; note: value at the top dose of about 77 µM; % is set by controls: 0 for no effect and ±100 for the full control effect
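Single end-point luminescence (ADP-Glo) quantified ADP from PI5P4Kalpha turnover; ATP 5 microM final, 1 h at RT, 0.1% CHAPS and 0.28 mM EGTA in HEPES pH 7.4.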
Tb PFK block: blocks T. brucei phosphofructokinase. O15648. 330,000 compounds, 0.17% hits. T. brucei PFK, ADP-Glo luminescence. Potency, µM (top dose mostly 57.5 µM), for the others: at the highest dose activity, negative = inhibition, hits mostly inhibitors;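 note: potency is the fitted concentration of half-maximal effect; 0% = uninhibited 1x PFK enzyme wells and -100% = no-enzyme wells; nearly all actives have a fitted effect of over 60% in size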
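Activity is normalized to no-enzyme wells (full inhibition) and 1.25 nM enzyme wells (no inhibition). Reaction: 0.5 mM F6P, 0.1 mM ATP, 45 min RT, ADP-Glo luminescence; concentration-response curves fitted and classed by quality.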
FEN1 inh: human FEN1 inhibition; Recombinant FEN1 flap cleavage, fluorescence, 15 min; 390,000 compounds, 0.35% hits; Potency, µM (doses to about 114 µM), without a hit: at the highest dose activity change, negative = inhibition, most hits filed as inhibitors; P39748; note: potency is the fitted concentration of half-maximal effect; % is set by controls: 0 for no effect and ±100 for the full control effect; nearly all actives have a fitted effect of over 65% in size
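In this screen, 50 nM flap DNA substrate was added to 10 nM FEN1 pretreated with compound for 15 min at room temperature; cleavage was followed with reads at 0 and 15 min, and Hill fitting gave concentration–response parameters.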
TDP1 block: TDP1 (human) enzyme inhibition | 350,000 compounds, 0.28% hits | Potency, µM (series often up to 130 µM), for the others: top-dose activity change, negative = inhibition, actives largely listed as inhibitors | Q9NUW8 | recombinant TDP1, AlphaScreen DNA substrate cleavage; note: potency is the fitted concentration of half-maximal effect; % is set by controls: 0 for no effect and ±100 for the full control effect; nearly all actives have a fitted effect of over 40% in size
Target sequence (Q9NUW8 whole entry, looked up): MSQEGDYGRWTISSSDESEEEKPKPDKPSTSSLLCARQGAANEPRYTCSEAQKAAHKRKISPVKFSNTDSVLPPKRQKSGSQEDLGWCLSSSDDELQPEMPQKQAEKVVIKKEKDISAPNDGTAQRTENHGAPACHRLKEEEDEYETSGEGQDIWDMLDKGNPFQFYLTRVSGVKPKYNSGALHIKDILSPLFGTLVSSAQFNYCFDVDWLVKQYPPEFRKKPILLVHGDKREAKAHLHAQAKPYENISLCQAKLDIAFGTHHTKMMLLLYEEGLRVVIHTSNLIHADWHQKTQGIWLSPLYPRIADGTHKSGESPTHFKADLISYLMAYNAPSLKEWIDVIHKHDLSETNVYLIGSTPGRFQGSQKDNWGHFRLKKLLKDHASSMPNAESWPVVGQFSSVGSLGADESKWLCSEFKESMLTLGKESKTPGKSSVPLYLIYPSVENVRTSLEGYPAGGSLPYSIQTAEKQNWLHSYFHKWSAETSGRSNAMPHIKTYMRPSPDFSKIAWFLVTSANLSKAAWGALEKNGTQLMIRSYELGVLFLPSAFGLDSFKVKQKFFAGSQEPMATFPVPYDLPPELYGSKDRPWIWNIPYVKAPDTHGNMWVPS
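E. coli-derived human Tdp1, 1 nM final. Cpd preinc 15 min RT; substrate 15 nM final, 5 min RT; AS bead mix 10 ug/ml final, 10 min RT. Signal loss = tyrosine-FITC cleavage. No-enzyme wells = max signal.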
WRN helicase inh-1: blocks human WRN helicase; Q14191; WRN helicase unwinding, fluorescent forked duplex, kinetic; Potency, µM (doses to about 114 µM), without a hit: at the top dose activity change, negative = inhibition, usual class: inhibitors; 360,000 compounds, 0.46% hits; note: potency is the fitted concentration of half-maximal effect; % is set by controls: 0 for no effect and ±100 for the full control effect; nearly all actives have a fitted effect of over 55% in size
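Primary qHTS, 1536-well format. 20 nM WRN + compound, 15 min RT; start with 100 nM forked fluorophore/quencher duplex, 2 mM ATP (final); kinetic read ex 525/em 598 nm.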
WRN helicase inh-2: WRN helicase inhibition, cherry-pick retest; shares compounds with WRN helicase inh-1; Potency, µM (top dose mostly 57.1 µM), without a hit: at the highest dose activity, negative = inhibition, actives largely listed as inhibitors; 610 compounds, 63% hits; WRN helicase DNA unwinding, fluorescence kinetic; note: potency is the fitted concentration of half-maximal effect; nearly all actives have a fitted effect of over 65% in size
TO displacement: counter-screen for WRN helicase inhibitors: DNA binding. shares compounds with WRN helicase inh-1. Potency, µM (titrated, usually from 57.1 µM), without a hit: at the highest dose activity change, negative = inhibition, hits mostly inhibitors. thiazole orange DNA binding displacement, fluorescence. 610 compounds, 10% hits;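 note: drop in dye fluorescence marks compound binding to DNA; potency is the fitted concentration of half-maximal effect; % is set by controls: 0 for no effect and ±100 for the full control effect; nearly all actives have a fitted effect of over 60% in size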
BLM helicase inh: BLM helicase inhibition, WRN selectivity check. 610 compounds, 60% hits. Recombinant BLM helicase DNA unwinding, red fluorescence. shares compounds with WRN helicase inh-1. Potency, µM (doses to about 57.1 µM), inactives show at the top dose activity change, negative = inhibition, hits mostly inhibitors; note: potency is the fitted concentration of half-maximal effect; nearly all actives have a fitted effect of over 60% in size
The depositor's hits bear a star; i = inactive; u = inconclusive; x = no result shown; [ ] = remark or other dose. A selection: hits, their analogues and other compounds. The true share with any hit is near 1.5%. Unless noted, calls come from the whole dose curve; as a rule, active = well fitted curve in the direction sought with a large enough effect; inconclusive = small, poorly fitted or top-dose-only effect, or another doubt; inactive = no such curve, though single readings can be large; an effect the other way counts as inactive or inconclusive.

SMILES	PGK inhibitor	PI5P4Ka inh	Tb PFK block	FEN1 inh	TDP1 block	WRN helicase inh-1	WRN helicase inh-2	TO displacement	BLM helicase inh
CC(Oc1ccccc1Cl)C(=O)Nc1ccc(S(=O)(=O)N2CCN(C)CC2)cc1 (centres undefined)	6%	-67*	x	u	x	32µM*	-20%	-7%	-29%
CCOc1c2c(c(-c3ccc4c(c3)OCO4)c3cc(OC)c(OC)cc13)C(=O)OC2	x	x	x	-1%	3%	x	x	x	x
COc1ccc2cc3cc(C(=O)NCc4cccs4)oc3nc2c1	-13%	-13	-29%	u	32µM*	40µM*	24µM*	2%	15µM*
CC1(C)CC(=O)C(C(C2=C(O)CC(C)(C)CC2=O)c2ccc(O)c([N+](=O)[O-])c2)=C(O)C1	-2%	-68*	-11%	79µM*	1%	u	22µM*	u	-24%
COc1cc(OC)c(C2CC(=O)N3CN(c4ccccc4C)CSC3=C2C#N)cc1OC (centres undefined)	x	x	-10%	x	7%	x	x	x	x
CCOc1cc(/C=C2\C(=O)ON=C2c2ccccc2)cc(Br)c1O	i	-79*	15%	u	x	u	u	-2%	u
COc1ccccc1NC(=O)c1ccc2ccccc2c1	x	x	x	x	-11%	x	x	x	x
CCC[n+]1c2ccccc2cc2ccccc21	-7%	-20	-1%	u	x	u	3µM*	1.7µM*	7.6µM*
O=C1COc2ccc(C(=O)COC(=O)c3ccc4ccccc4n3)cc2N1	11%	-18	2%	-23%	-8%	u	14µM*	11%	8.6µM*
Cc1ccc(NC(=O)N2CCC(NC(=O)c3ccco3)CC2)cc1	6%	-2	-4%	3%	-1%	4%	x	x	x
O=C(N[C@@H](c1ccccc1)[C@H](O)c1ccccc1)[C@@H]1CCCN1C(=O)OCc1ccccc1	-7%	3	x	-3%	10%	-2%	x	x	x
O=C(Nc1cc2c(oc1=O)CCCC2=O)c1ccc(Cl)cc1	u	x	-27%	56µM*	13µM*	13µM*	19µM*	0%	7.6µM*
Cc1ccc(S(=O)(=O)c2ccc([N+](=O)[O-])cn2)cc1	6%	1	u	-21%	x	u	-12%	-11%	-2%
CCN(CC)c1ccc(/C=C2\C(=O)c3ccc(C(=O)O)cc3C2=O)cc1	-22%	-70*	2%	40µM*	-5%	40µM*	22µM*	124%	u
Cc1cc(/C=C2/C(=N)N3C(c4ccccc4)=CSC3=NC2=O)c(C)n1-c1ccccc1	-4%	u	0%	-5%	4%	-11%	x	x	x
COc1cc(N(C)C)c(OC)cc1/C=C1\C=Cc2ccccc21	x	x	x	-21%	x	x	x	x	x
Cc1ccccc1N=Cc1cc2c(cc1O)OC(N)=C(C#N)C2c1ccccc1 (centres undefined)	3%	u	-1%	-12%	3%	u	u	21%	u
CCOC(=O)c1c(NC(=O)/C=C/c2ccc(OCC)cc2)sc(C(C)=O)c1C	-9%	x	x	5%	x	x	x	x	x
CCCCCCCCCCCCC1CO1 (centres undefined)	x	x	x	x	3%	x	x	x	x
Cc1nnc(-c2cccc(Br)c2)c2cn(-c3cccc(Br)c3)nc12	-5%	9	u	u	-5%	25µM*	u	17%	9.6µM*
CCOc1cc(/C=C2/SC(=S)N(CC3CCCO3)C2=O)ccc1O (centres undefined)	-15%	-16	-1%	-33%	0%	35µM*	u	18%	22µM*
CCSc1nnc(NC(=O)CSc2sc3c(O)cc(=O)[nH]c3c2C#N)s1	u	-102*	1%	35µM*	5%	18µM*	19µM*	u	u
CC(C)N1CCc2c(sc(NC(=O)c3cc4cc([N+](=O)[O-])ccc4s3)c2C(N)=O)C1	4%	u	-9%	u	-3%	79µM*	17µM*	17µM*	14µM*
Clc1ccc2c(N/N=C/c3ccccc3Br)ccnc2c1	-1%	-27	-3%	-35%	3%	u	x	x	x
CCSc1nnc(Nc2ccc(C)cc2)s1	4%	x	-7%	-10%	4%	-11%	x	x	x
Cn1c(=O)n(C)c2cc3[nH]cnc3cc21	0%	-14	7%	4%	x	5%	x	x	x
O=C(O)CCc1ccc(-c2ccccc2)n1-c1cccc(Br)c1	12%	x	x	-10%	x	x	x	x	x
Cc1nccc2oc(=O)c(NC(=O)c3ccc(Cl)cc3)cc12	i	0	-2%	1%	-6%	-3%	x	x	x
CCCCN(C(=O)c1cc(-c2ccc(F)cc2)nc2ccccc12)c1c(N)n(CCCC)c(=O)[nH]c1=O	-13%	-4	1%	-1%	-4%	9%	x	x	x
O=C(Nc1cc(SCC(O)CO)cc([N+](=O)[O-])c1)c1ccc(-n2cnnn2)cc1 (centres undefined)	-10%	7	1%	-20%	0%	u	u	-27%	u
